# Results reported in the OligoGym collection.
# Target: FUT7
# Assay: pooled miR-30 sensor sort-seq; sequence = guide strand
# Conditions: shRNA
# Further: reference of the scale not given here.
row,Sequence,sensor-assay potency score (higher = more potent)
1,TCAAGGTCCTCATAGACTTGGC,-0.439
2,AACAGTCGCACGCGGAGCCTGT,-1.06
3,TCAAAGGACAGGTAGAAGCGGT,0.117
4,TCGGTGAACAGTCGCACGCGGA,-1.48
5,TTGCGCCAGAATTTCTCCGTAA,-0.526
6,TCATCCACATGCACGAAGGCGT,-0.506
7,AAAGTCATCCACATGCACGAAG,-0.891
8,TAATGTAGTCGCGGTGCTGAGA,-0.815
9,TCCTCATAGACTTGGCTGCGGG,-1.76
10,TATCGGCTCTCATTCATGCCAG,-0.795
11,TTGGTATCGGCTCTCATTCATG,-1.57
12,TTCTCCGTAATGTAGTCGCGGT,-0.562
13,TCACAGATGGCACAGAAACGTT,-1.59
14,TTGAAGATGCCTCGGAGGTGGC,-0.867
15,TGTCGCTGGGCAGCTCTGGGGG,-1.3
16,TCTCCGTAATGTAGTCGCGGTG,-1.48
17,TTGGCACTCAGGTGGCAGCGGG,-1.03
18,ATAGGGCACAAAGATGTCCGAG,-0.929
19,TAGGGCACAAAGATGTCCGAGT,-0.24
20,TAGCGGTCACAGATGGCACAGA,-0.787
21,TTGATTTCGACACCCAGCCCTT,-1.26
22,AAAGATGTCCGAGTCGCGCCGG,-0.517
23,TTTCTCCGTAATGTAGTCGCGG,-0.338
24,AAGATGTCCGAGTCGCGCCGGT,-0.72
